# This is one part of a sample in which the strongest signals are shown more often than they occur.
# B1: DrGRIFIN (Danio rerio), Q6DGJ1 (protein)
# chain: MTLRFEASCPDGLCPGWSVILKGETPPEASKFEINFLCDRDDRVAFHFNPRFTESDIICNSYMANRWGQEERCNHFPLGVEEPFQIEIYSDNDHFHVYIDKAKVMQYKHRVEDLKTITKLQVVNDVKISSLEITKKLFY
# Assays:
# Test in all cases: glycan array binding signal (z-score within array); higher = stronger binding
# Settings in all cases: glycan notation: IUPAC condensed, linker removed
# [1] = biological target: Fuc(a1-2)[Gal(a1-3)]Gal(b1-3)GlcNAc
# Procedure, shortened: (§1)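 Negative Z-scores can be read as non-binding. The Z-score is calculated within each array and then averaged across arrays of one protein sequence at different concentrations or buffers and across linkers. Arrays, 3228 in all, were curated from the Consortium for Functional Glycomics database and kept only where the protein sequence was available.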
# [2] = biological target: Fuc(a1-2)[Gal(a1-3)]Gal(b1-3)GlcNAc(b1-2)Man(a1-3)[Fuc(a1-2)[Gal(a1-3)]Gal(b1-3)GlcNAc(b1-2)Man(a1-6)]Man(b1-4)GlcNAc(b1-4)GlcNAc
# Procedure, shortened: as §1
# [3] = biological target: Fuc(a1-2)[Gal(a1-3)]Gal(b1-3)GlcNAc(b1-3)GalNAc
# Procedure, shortened: as §1
# [4] = biological target: Fuc(a1-2)[Gal(a1-3)]Gal(b1-3)GlcNAc(b1-6)GalNAc
# Procedure, shortened: as §1
# [5] = biological target: Fuc(a1-2)[Gal(a1-3)]Gal(b1-4)Glc
# Procedure, shortened: as §1
# [6] = biological target: Fuc(a1-2)[Gal(a1-3)]Gal(b1-4)GlcNAc
# Procedure, shortened: as §1
# [7] = biological target: Fuc(a1-2)[Gal(a1-3)]Gal(b1-4)GlcNAc(b1-2)Man
# Procedure, shortened: as §1
# [8] = biological target: Fuc(a1-2)[Gal(a1-3)]Gal(b1-4)GlcNAc(b1-2)Man(a1-3)[Fuc(a1-2)[Gal(a1-3)]Gal(b1-4)GlcNAc(b1-2)Man(a1-6)]Man(b1-4)GlcNAc(b1-4)GlcNAc
# Procedure, shortened: as §1
# [9] = biological target: Fuc(a1-2)[Gal(a1-3)]Gal(b1-4)GlcNAc(b1-2)Man(a1-3)[Fuc(a1-2)[Gal(a1-3)]Gal(b1-4)GlcNAc(b1-2)Man(a1-6)]Man(b1-4)GlcNAc(b1-4)[Fuc(a1-6)]GlcNAc
# Procedure, shortened: as §1
# [10] = biological target: Fuc(a1-2)[Gal(a1-3)]Gal(b1-4)GlcNAc(b1-3)GalNAc
# Procedure, shortened: as §1
# [11] = biological target: Fuc(a1-2)[Gal(a1-3)]Gal(b1-4)GlcNAc(b1-3)[Fuc(a1-2)[Gal(a1-3)]Gal(b1-4)GlcNAc(b1-6)]GalNAc
# Procedure, shortened: as §1
# [12] = biological target: Fuc(a1-2)[Gal(a1-3)]Gal(b1-4)[Fuc(a1-3)]GlcNAc(b1-3)GalNAc
# Procedure, shortened: as §1
# [13] = biological target: Fuc(a1-2)[GalNAc(a1-3)]Gal(b1-4)GlcNAc(b1-6)GalNAc
# Procedure, shortened: as §1
# [14] = biological target: Fuc(a1-3)[Gal(b1-4)]GlcNAc(b1-6)[Gal(b1-3)GlcNAc(b1-3)]Gal(b1-4)Glc
# Procedure, shortened: as §1
# [15] = biological target: Gal(b1-3)GlcNAc(b1-2)Man(a1-3)[Gal(b1-3)GlcNAc(b1-2)Man(a1-6)]Man(b1-4)GlcNAc(b1-4)[Fuc(a1-6)]GlcNAc
# Procedure, shortened: as §1
# [16] = biological target: Gal(b1-3)GlcNAc(b1-3)Gal(b1-4)GlcNAc(b1-3)Gal(b1-4)GlcNAc(b1-2)[Gal(b1-3)GlcNAc(b1-3)Gal(b1-4)GlcNAc(b1-3)Gal(b1-4)GlcNAc(b1-6)]Man(a1-6)[Gal(b1-3)GlcNAc(b1-3)Gal(b1-4)GlcNAc(b1-3)Gal(b1-4)GlcNAc(b1-2)Man(a1-3)]Man(b1-4)GlcNAc(b1-4)[Fuc(a1-6)]GlcNAc
# Procedure, shortened: as §1
# [17] = biological target: Gal(b1-3)[Fuc(a1-4)]GlcNAc
# Procedure, shortened: as §1
# Gal(b1-4)Glc = biological target: Gal(b1-4)Glc
# Procedure, shortened: as §1
# Gal(b1-4)Glc6S = biological target: Gal(b1-4)Glc6S
# Procedure, shortened: as §1
# [18] = biological target: Gal(b1-4)GlcNAc(a1-6)Gal(b1-4)GlcNAc
# Procedure, shortened: as §1
# [19] = biological target: Gal(b1-4)GlcNAc(b1-2)Man(a1-6)[GlcNAc(b1-2)Man(a1-3)]Man(b1-4)GlcNAc(b1-4)GlcNAc
# Procedure, shortened: as §1
# [20] = biological target: Gal(b1-4)GlcNAc(b1-3)Gal(b1-4)GlcNAc(b1-2)[Gal(b1-4)GlcNAc(b1-3)Gal(b1-4)GlcNAc(b1-6)]Man(a1-6)[Gal(b1-4)GlcNAc(b1-3)Gal(b1-4)GlcNAc(b1-2)Man(a1-3)]Man(b1-4)GlcNAc(b1-4)GlcNAc
# Procedure, shortened: as §1
# Gal3S6S(b1-4)GlcNAc = biological target: Gal3S6S(b1-4)GlcNAc
# Procedure, shortened: as §1
# Gal3S6S(b1-4)GlcNAc6S = biological target: Gal3S6S(b1-4)GlcNAc6S
# Procedure, shortened: as §1
# Gal6S(b1-4)GlcNAc = biological target: Gal6S(b1-4)GlcNAc
# Procedure, shortened: as §1
# [21] = biological target: GalNAc(b1-3)Gal(a1-4)Gal(b1-4)GlcNAc(b1-3)Gal(b1-4)Glc
# Procedure, shortened: as §1
# GalNAc(b1-3)GlcNAc = biological target: GalNAc(b1-3)GlcNAc
# Procedure, shortened: as §1
# [22] = biological target: GalNAc(b1-4)GlcNAc(b1-2)Man
# Procedure, shortened: as §1
# GalNAc3S(b1-4)GlcNAc = biological target: GalNAc3S(b1-4)GlcNAc
# Procedure, shortened: as §1
# [23] = biological target: GlcNAc(a1-4)Gal(b1-4)GalNAc
# Procedure, shortened: as §1
# [24] = biological target: GlcNAc(b1-3)Gal(b1-4)GlcNAc(b1-2)Man(a1-3)[GlcNAc(b1-3)Gal(b1-4)GlcNAc(b1-2)Man(a1-6)]Man(b1-4)GlcNAc(b1-4)GlcNAc
# Procedure, shortened: as §1
# [25] = biological target: GlcNAc(b1-3)Gal(b1-4)GlcNAc(b1-3)Gal(b1-4)GlcNAc(b1-3)Gal(b1-4)GlcNAc(b1-2)[GlcNAc(b1-3)Gal(b1-4)GlcNAc(b1-3)Gal(b1-4)GlcNAc(b1-3)Gal(b1-4)GlcNAc(b1-6)]Man(a1-6)[GlcNAc(b1-3)Gal(b1-4)GlcNAc(b1-3)Gal(b1-4)GlcNAc(b1-3)Gal(b1-4)GlcNAc(b1-2)Man(a1-3)]Man(b1-4)GlcNAc(b1-4)[Fuc(a1-6)]GlcNAc
# Procedure, shortened: as §1
# [26] = biological target: GlcNAc(b1-4)Gal(b1-4)GlcNAc
# Procedure, shortened: as §1
# [27] = biological target: Man(a1-2)Man(a1-6)[Man(a1-3)]Man(a1-6)[Man(a1-2)Man(a1-2)Man(a1-3)]Man
# Procedure, shortened: as §1
# [28] = biological target: Man(a1-3)[Man(a1-6)]Man(a1-6)[Man(a1-2)Man(a1-3)]Man(b1-4)GlcNAc(b1-4)GlcNAc
# Procedure, shortened: as §1
# [29] = biological target: Neu5Ac(a2-3)Gal(b1-3)GlcNAc(b1-3)Gal(b1-3)GlcNAc
# Procedure, shortened: as §1
# [30] = biological target: Neu5Ac(a2-3)Gal(b1-3)GlcNAc(b1-3)GalNAc
# Procedure, shortened: as §1
# [31] = biological target: Neu5Ac(a2-3)Gal(b1-4)GlcNAc(b1-2)Man(a1-3)[Neu5Ac(a2-3)Gal(b1-4)GlcNAc(b1-2)Man(a1-6)]Man(b1-4)GlcNAc(b1-4)GlcNAc
# Procedure, shortened: as §1
# [32] = biological target: Neu5Ac(a2-3)Gal6S(b1-4)GlcNAc
# Procedure, shortened: as §1
# [33] = biological target: Neu5Ac(a2-6)Gal(b1-4)GlcNAc(b1-2)Man(a1-3)[Neu5Ac(a2-6)Gal(b1-4)GlcNAc(b1-2)Man(a1-6)]Man(b1-4)GlcNAc(b1-4)GlcNAc
# Procedure, shortened: as §1
# [34] = biological target: Neu5Ac(a2-6)Gal(b1-4)GlcNAc(b1-2)Man(a1-6)[Gal(b1-4)GlcNAc(b1-2)Man(a1-3)]Man(b1-4)GlcNAc(b1-4)GlcNAc
# Procedure, shortened: as §1
# [35] = biological target: Neu5Ac(a2-6)Gal(b1-4)GlcNAc(b1-2)[Neu5Ac(a2-6)Gal(b1-4)GlcNAc(b1-4)]Man(a1-3)[GlcNAc(b1-4)][Neu5Ac(a2-6)Gal(b1-4)GlcNAc(b1-2)[Neu5Ac(a2-6)Gal(b1-4)GlcNAc(b1-6)]Man(a1-6)]Man(b1-4)GlcNAc(b1-4)GlcNAc
# Procedure, shortened: as §1
# [36] = biological target: Neu5Ac(a2-6)Gal(b1-4)GlcNAc(b1-3)GalNAc
# Procedure, shortened: as §1
# Neu5Ac(a2-8)Neu5Ac = biological target: Neu5Ac(a2-8)Neu5Ac
# Procedure, shortened: as §1
# [37] = biological target: Neu5Ac(a2-8)Neu5Ac(a2-3)[GalNAc(b1-4)]Gal(b1-4)Glc
# Procedure, shortened: as §1
# Neu5Gc(a2-6)GalNAc = biological target: Neu5Gc(a2-6)GalNAc
# Procedure, shortened: as §1
binder,measurement,setting,value
B1,glycan array binding signal (z-score),[1],5.95
same,glycan array binding signal (z-score),[2],10.6
same,glycan array binding signal (z-score),[3],5.36
same,glycan array binding signal (z-score),[4],6.96
same,glycan array binding signal (z-score),[5],6.1
same,glycan array binding signal (z-score),[6],6.44
same,glycan array binding signal (z-score),[7],9.46
same,glycan array binding signal (z-score),[8],4.9
same,glycan array binding signal (z-score),[9],5.59
same,glycan array binding signal (z-score),[10],4.81
same,glycan array binding signal (z-score),[11],6.36
same,glycan array binding signal (z-score),[12],-0.062
same,glycan array binding signal (z-score),[13],-0.23
same,glycan array binding signal (z-score),[14],-0.109
same,glycan array binding signal (z-score),[15],-0.135
same,glycan array binding signal (z-score),[16],-0.107
same,glycan array binding signal (z-score),[17],-0.187
same,glycan array binding signal (z-score),Gal(b1-4)Glc,-0.191
same,glycan array binding signal (z-score),Gal(b1-4)Glc6S,-0.201
same,glycan array binding signal (z-score),[18],-0.172
same,glycan array binding signal (z-score),[19],-0.071
same,glycan array binding signal (z-score),[20],-0.039
same,glycan array binding signal (z-score),Gal3S6S(b1-4)GlcNAc,-0.193
same,glycan array binding signal (z-score),Gal3S6S(b1-4)GlcNAc6S,-0.097
same,glycan array binding signal (z-score),Gal6S(b1-4)GlcNAc,-0.181
same,glycan array binding signal (z-score),[21],-0.12
same,glycan array binding signal (z-score),GalNAc(b1-3)GlcNAc,-0.192
same,glycan array binding signal (z-score),[22],-0.129
same,glycan array binding signal (z-score),GalNAc3S(b1-4)GlcNAc,-0.052
same,glycan array binding signal (z-score),[23],-0.154
same,glycan array binding signal (z-score),[24],-0.132
same,glycan array binding signal (z-score),[25],-0.163
same,glycan array binding signal (z-score),[26],-0.166
same,glycan array binding signal (z-score),[27],-0.123
same,glycan array binding signal (z-score),[28],-0.189
same,glycan array binding signal (z-score),[29],-0.131
same,glycan array binding signal (z-score),[30],-0.117
same,glycan array binding signal (z-score),[31],-0.141
same,glycan array binding signal (z-score),[32],-0.179
same,glycan array binding signal (z-score),[33],-0.171
same,glycan array binding signal (z-score),[34],-0.195
same,glycan array binding signal (z-score),[35],-0.026
same,glycan array binding signal (z-score),[36],-0.217
same,glycan array binding signal (z-score),Neu5Ac(a2-8)Neu5Ac,-0.131
same,glycan array binding signal (z-score),[37],-0.146
same,glycan array binding signal (z-score),Neu5Gc(a2-6)GalNAc,-0.148

# Source: the supplement of paper PMC8728848
